Source: the supplement of paper PMC7156485
Values joined by “and” are separate entries in the source; they are usually repeats but may differ in a detail not shown here. Equal values may be shown once. ± gives the standard deviation of the averaged measurements.

How the values were obtained:
Conditions in all cases: concentration: 10 µM; 24 h
HCC1569 [1] = assay: cell number relative to DMSO (% of DMSO); higher = more cells (less growth inhibition / toxicity)
Outline: (§1)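 Using 384-well plates with 800 cells per well in RPMI plus 10% FBS, HCC1569 and TDF cells were exposed to compounds at 10 µM, in triplicate, for 24 h at 37 °C. Imaging of six fields per well at ×10 followed H1.0 and DAPI staining. The reported quantity, H1.0 nuclear intensity or cell number, is a median of replicates given as percent of the plate control, and HCC1569 values were smoothed for positional effects.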

TDF [2] = assay: as above
Outline: as §1

TDF [3] = assay: H1.0 immunofluorescence intensity relative to DMSO (% of DMSO); higher = stronger H1.0 induction, active = 120 or more
Outline: as §1

HCC1569 [4] = assay: H1.0 immunofluorescence intensity relative to DMSO (% of DMSO); higher = stronger H1.0 induction, active = 140 or more
Outline: as §1
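For H1.0 immunofluorescence intensity relative to DMSO in this document: TDF is a line of transformed human dermal fibroblasts of mesenchymal origin.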
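For cell number relative to DMSO in this document: TDF denotes transformed human dermal fibroblasts of mesenchymal origin.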

| SMILES | cell number (HCC1569 [1]) | cell number (TDF [2]) | H1.0 immunofluorescence intensity (TDF [3]) | H1.0 immunofluorescence intensity (HCC1569 [4]) |
| --- | --- | --- | --- | --- |
| N#Cc1cnc2cnc(NCc3cccnc3)cc2c1Nc1ccc(F)c(Cl)c1 [Tpl2 Kinase Inhibitor] | 69.9 | 74.3 | 92.6 (inactive) | 185 (active) |
| O=C1Nc2ccc(I)cc2C1=Cc1cc(Br)c(O)c(Br)c1 | 98.5 and 105 | 103 | 93.5 (inactive) and 85.7 (inactive) | 110 (inactive) and 83.8 (inactive) |
| CCCCCCCCC=CCCCCCCCC(=O)OCC(O)COP(=O)(O)O (stereo not drawn) [Lysophosphatidic acid] | 101 | 104 | 96.9 (inactive) | 105 (inactive) |
| Cc1ccc(S(=O)(=O)C=CC#N)cc1 | 68.3 and 78.4 | 103 and 100 | 98.9 (inactive) and 92.5 (inactive) | 191 (active) and 104 (inactive) |
| CN1CCN(CCCN2c3ccccc3Sc3ccc(C(F)(F)F)cc32)CC1.Cl.Cl [Trifluoperazine.2HCl] | 94.5 | 108 | 97 (inactive) | 122 (inactive) |
| C=CCc1ccc(O)c(-c2ccc(O)c(CC=C)c2)c1 [Honokiol] | 100 | 107 | 81 (inactive) | 101 (inactive) |
| CCC1(O)CC2CN(CCc3c([nH]c4ccccc34)C(C(=O)OC)(c3cc4c(cc3OC)N(C)C3C(O)(C(=O)OC)C(OC(C)=O)C5(CC)C=CCN6CCC43C65)C2)C1.O=S(=O)(O)O (stereo not drawn) [Vinblastine sulfate salt] | 48.9 | 16.8 | 152 (active) | 132 (inactive) |
| Cl.Cl.OCCN1CCN(CCCN2c3ccccc3C=Cc3ccccc32)CC1 | 102 | 98.8 | 99.1 (inactive) | 106 (inactive) |
| Cc1cc(C(C)(C)C)cc(C)c1CC1=NCCN1.Cl [Xylometazoline hydrochloride] | 97.5 | 93.3 | 98.3 (inactive) | 110 (inactive) |
| COc1ccccc1N1CCN(CCCCNS(=O)(=O)c2cccc3c(N(C)C)cccc23)CC1.O=C(O)C=CC(=O)O [Cortexolone maleate] | 85.1 | 99.8 | 117 (inactive) | 131 (inactive) |
| Cc1cc2nc3c(=O)[nH]c(=O)nc-3n(C)c2cc1C=O | 99.8 | 97.8 | 91 (inactive) | 115 (inactive) |
| O=C1c2c(O)cc(O)cc2OC(c2ccc(O)c(O)c2)C1O (single isomer, unassigned; (+)) [(+)-Taxifolin] | 99.5 | 83.9 | 105 (inactive) | 102 (inactive) |
| CC(C)CC(NC(=O)C(Cc1ccccc1)NC(=O)c1cnccn1)B(O)O (stereo not drawn) [Bortezomib] | 34.2 | 10.2 | 144 (active) | 59.7 (inactive) |
| COc1cc(-c2oc3cc(O)ccc3c(=O)c2O)ccc1O [Geraldol] | 85.9 | 73.9 | 95.2 (inactive) | 99.4 (inactive) |
| CCOC(=O)Nc1ccc(NCc2ccc(F)cc2)nc1N.O=C(O)C=CC(=O)O [Flupirtine maleate] | 97.3 | 99.2 | 89.1 (inactive) | 105 (inactive) |
| c1coc(CNc2ncnc3nc[nH]c23)c1 [Kinetin] | 103 | 112 | 95.4 (inactive) | 92.8 (inactive) |
| CC12CCC(=O)C=C1CCC1C2C(O)CC2(C)C1CCC2(O)C(=O)COC(=O)CCC(=O)[O-].[Na+] (stereo not drawn) [Hydrocortisone 21-hemisuccinate sodium] | 99.5 | 99.5 | 82.6 (inactive) | 125 (inactive) |
| Br.COc1ccccc1N1CCN(CCCCN2C(=O)c3ccccc3C2=O)CC1 [NAN-190 hydrobromide] | 104 | 102 | 90.9 (inactive) | 100 (inactive) |
| C#C[C@@]1(OC(C)=O)CC[C@H]2[C@@H]3CCC4=CC(=O)CC[C@@H]4[C@H]3CC[C@@]21C [(17beta)-17-ethynyl-3-oxoestr-4-en-17-yl acetate] | 90.4 | 96.8 | 95.5 (inactive) | 121 (inactive) |
| CNC1C(O)C(NC)C2OC3(O)C(=O)CC(C)OC3OC2C1O.Cl.Cl (stereo not drawn) [Spectinomycin.2HCl] | 98.8 | 106 | 94.4 (inactive) | 100 (inactive) |
| Cl.N[C@@H](Cc1cnc[nH]1)C(=O)O [L-Histidine hydrochloride] | 101 | 109 | 99 (inactive) | 95.8 (inactive) |
| CCCCCC=CCC=CCC=CCC=CCCCCCC(=O)O [7(Z), 10(Z), 13(Z), 16(Z)-Ocosatetraenoic Acid] | 100 | 114 | 89.2 (inactive) | 106 (inactive) |
| CN(Cc1cnc2nc(N)nc(N)c2n1)c1ccc(C(=O)NC(CCC(=O)O)C(=O)O)cc1 (stereo not drawn) [Methotrexate] | 81.7 | 86.5 | 92.8 (inactive) | 87 (inactive) |
| COc1cc2c(cc1OC)-c1cc3ccc(OC)c(OC)c3c[n+]1CC2.[Cl-] [Palmatine chloride] | 100 | 108 | 96.1 (inactive) | 88.6 (inactive) |

| SMILES | cell number (HCC1569 [1]) | cell number (TDF [2]) | H1.0 immunofluorescence intensity (TDF [3]) | H1.0 immunofluorescence intensity (HCC1569 [4]) |
| --- | --- | --- | --- | --- |
| COc1cccc2oc(-c3ccccc3)cc(=O)c12 [5-Methoxyflavone] | 99.7 | 84.4 | 100 (inactive) | 98.8 (inactive) |
| Cl.NNc1nncc2ccccc12 [Hydralazine hydrochloride] | 101 | 107 | 93.2 (inactive) | 92 (inactive) |
| O=C1CCc2c(ccc3ccccc23)O1 [1,2-dihydro-3H-benzo[f]chromen-3-one] | 103 | 101 | 95.1 (inactive) | 92.7 (inactive) |
| NC(=O)c1ccccc1 [Benzamide] | 98.5 | 87.1 | 99.2 (inactive) | 107 (inactive) |
| CC(C)(C)n1nc(-c2ccc(Cl)cc2)c2c(N)ncnc21 | 67.2 | 107 | 99.8 (inactive) | 182 (active) |
| Cl.Cl.OCCN1CCN(CCCN2c3ccccc3Sc3ccc(C(F)(F)F)cc32)CC1 [Fluphenazine dihydrochloride] | 92.5 | 96.3 | 118 (inactive) | 133 (inactive) |
| CC1C2CCC3C4CC=C5CC(N(C)C)CCC5(C)C4CCC32CN1C (stereo not drawn) [Conessine] | 103 | 104 | 109 (inactive) | 113 (inactive) |
| CCCCCCCNC1CCCC1CCCCCCC(=O)O (racemic) | 99.7 | 93.5 | 88.5 (inactive) | 89.4 (inactive) |
| COc1ccc(-n2[nH]c3c(cnc4ccccc43)c2=O)cc1 [2-(4-methoxyphenyl)-1H-pyrazolo[4,3-c]quinolin-3(2H)-one] | 103 | 87.8 | 98.5 (inactive) | 93.6 (inactive) |
| COc1cc2c(cc1OC)-c1[nH]nc(Nc3cccc(F)c3)c1C2 [PDGF Receptor Tyrosine Kinase Inhibitor IV] | 64.3 | 8.88 | 131 (active) | 160 (active) |
| CC(C)C(=O)Nc1ccc([N+](=O)[O-])c(C(F)(F)F)c1 [Flutamide] | 81.3 ± 22 | 66.1 ± 48 | 112 (inactive) | 135 (inactive) |
| Cc1ccccc1C(OCCN(C)C)c1ccccc1.Cl (stereo not drawn) [Orphenadrine hydrochloride] | 100 | 111 | 96.6 (inactive) | 97 (inactive) |
| CN1CCc2cc3c(cc2C(=O)Cc2ccc4c(c2C1)OCO4)OCO3 [Protopine] | 99.4 | 108 | 97.6 (inactive) | 92.4 (inactive) |
| CSc1ccc(/C=C2/C(C)=C(CC(=O)O)c3cc(F)ccc32)cc1 | 103 | 105 | 99.8 (inactive) | 102 (inactive) |
| Cl.NOCC(=O)O.NOCC(=O)O [O-(Carboxymethyl)hydroxylamine hemihydrochloride] | 107 | 97.9 | 99.1 (inactive) | 105 (inactive) |
| Cl.Nc1ccn(C2OC(CO)C(O)C2O)c(=O)n1 [Cytosine-1-beta-D-arabinofuranoside hydrochloride] | 75.3 | 45.5 | 121 (active) | 100 (inactive) |
| CN=C(NC#N)NCCSCc1csc(N=C(N)N)n1 [Tiotidine] | 102 | 88.1 | 105 (inactive) | 99.1 (inactive) |
| CN1CCN2c3ccccc3Cc3ccccc3C2C1.Cl (stereo not drawn) [Mianserin.HCl] | 107 | 112 | 101 (inactive) | 96.2 (inactive) |
| CNc1nc(-c2ccc3c(N)n[nH]c3c2)cc(N2C[C@@H](C(=O)NC3CCCCC3)CC[C@H]2C)n1 | 52.3 | 77.9 | 115 (inactive) | 161 (active) |
| CCCCCCCCCCCCCCCC(=O)NCCO [Palmitylethanolamide] | 99.8 | 104 | 96.8 (inactive) | 95.5 (inactive) |
| CCn1c(=O)c2[nH]c(-c3ccccc3)nc2n(CC)c1=O [1,3-Diethyl-8-phenylxanthine] | 98.9 | 103 | 90.7 (inactive) | 87.1 (inactive) |
| O=C(c1ccc(OCCN2CCCCC2)cc1)c1c(-c2ccc(O)cc2)sc2cc(O)ccc12 [Raloxifene] | 95.5 | 105 | 102 (inactive) | 127 (inactive) |
| NC(N)=NC(N)=Nc1ccccc1 [1-Phenylbiguanide] | 105 | 114 | 89.2 (inactive) | 84.1 (inactive) |
